Results reported in PubChem BioAssay AID1159580 (chemical genetic matrix, 2015).
About 2,000 (36%) of roughly 5,500 compounds were called active. About 18% were inconclusive and are not listed. Rule as the data show it: active = normalized growth mostly below about 0.91 (no sharp cut-off); inconclusive = no clear call, values can overlap the other calls; inactive = mostly above about 0.92. This is one part of the list.

Assay: chemical genetic growth profiling, strain panel (AID 1159580);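 also: tested at 20 µM; growth read once vehicle control cultures reached saturation at 30 °C; 1 = growth at the plate median or of vehicle wells; lower values mean less growth of the strain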
Settings: growth OD

Measured: normalized growth

Cc1cc(O)c(C)c(O)c1C(=O)O
inactive: S. cerevisiae deletion strains, locus YJR066W, strain TOR1, active compounds read low 0.948 | S. cerevisiae deletion strains, locus YKL009W, strain mrt4, active compounds read low 1.01 | S. cerevisiae deletion strains, locus YKL068W, active compounds read low 0.982 | S. cerevisiae deletion strains, locus YKL085W, strain MDH1 (second series), active compounds read low 0.997 | S. cerevisiae deletion strains, locus YKL085W, strain MDH1, active compounds read low 0.997 | S. cerevisiae deletion strains, locus YKL160W, strain elf1, active compounds read low 1.02 | S. cerevisiae deletion strains, locus YKR001C, strain vps1, active compounds read low 0.971 | S. cerevisiae deletion strains, locus YKR026C, strain gcn3, active compounds read low 0.983 | S. cerevisiae deletion strains, locus YKR091W, strain srl3, active compounds read low 0.99 | S. cerevisiae deletion strains, locus YLL001W, strain dnm1, active compounds read low 1.01 | S. cerevisiae deletion strains, locus YLL026W, active compounds read low 1 | S. cerevisiae deletion strains, locus YLL041C, strain sdh2, active compounds read low 0.999 | S. cerevisiae deletion strains, locus YLR027C, strain aat2, active compounds read low 0.983 | S. cerevisiae deletion strains, locus YLR039C, strain RIC1, active compounds read low 0.982 | S. cerevisiae deletion strains, locus YLR058C, strain SHM2, active compounds read low 1.01 | S. cerevisiae deletion strains, locus YLR102C, strain apc9, active compounds read low 0.987 | S. cerevisiae deletion strains, locus YLR113W, strain HOG1, active compounds read low 0.99 | S. cerevisiae deletion strains, locus YLR221C, strain rsa3, active compounds read low 0.991 | S. cerevisiae deletion strains, locus YLR258W, strain gsy2, active compounds read low 0.994 | S. cerevisiae deletion strains, locus YLR262C, strain YPT6 (second series), active compounds read low 0.944 | S. cerevisiae deletion strains, locus YLR262C, strain YPT6, active compounds read low 0.972 | S. cerevisiae deletion strains, locus YLR268W, strain sec22, active compounds read low 1.01 | S. cerevisiae deletion strains, locus YLR320W, strain mms22, active compounds read low 0.983 | S. cerevisiae deletion strains, locus YLR342W, strain FKS1 (second series), active compounds read low 0.972 | S. cerevisiae deletion strains, locus YLR342W, strain FKS1, active compounds read low 0.977 | S. cerevisiae deletion strains, locus YLR357W, strain rsc2, active compounds read low 0.956 | S. cerevisiae deletion strains, locus YLR370C, strain arc18, active compounds read low 0.988 | S. cerevisiae deletion strains, locus YLR371W, strain rom2, active compounds read low 1 | S. cerevisiae deletion strains, locus YLR384C, strain iki3, active compounds read low 0.998 | S. cerevisiae deletion strains, locus YLR418C, strain cdc73, active compounds read low 0.943 | S. cerevisiae deletion strains, locus YML016C, strain PPZ1, active compounds read low 0.924 | S. cerevisiae deletion strains, locus YML032C, strain rad52, active compounds read low 1.03 | S. cerevisiae deletion strains, locus YML120C, strain ndi1, active compounds read low 0.975 | S. cerevisiae deletion strains, locus YML124C, strain tub3, active compounds read low 0.989 | S. cerevisiae deletion strains, locus YMR058W, strain fet3, active compounds read low 0.974 | S. cerevisiae deletion strains, locus YMR078C, strain ctf18, active compounds read low 0.984 | S. cerevisiae deletion strains, locus YMR125W, strain sto1, active compounds read low 0.982 | S. cerevisiae deletion strains, locus YMR129W, active compounds read low 0.996 | S. cerevisiae deletion strains, locus YMR205C, strain PFK2, active compounds read low 0.977 | S. cerevisiae deletion strains, locus YMR223W, strain ubp8, active compounds read low 0.988 | S. cerevisiae deletion strains, locus YMR231W, strain pep5, active compounds read low 0.985 | S. cerevisiae deletion strains, locus YMR263W, strain SAP30, active compounds read low 1.02 | S. cerevisiae deletion strains, locus YMR307W, strain GAS1, active compounds read low 1.01 | S. cerevisiae deletion strains, locus YNL067W, strain RPL9B, active compounds read low 0.979 | S. cerevisiae deletion strains, locus YNL071W, strain lat1, active compounds read low 0.994 | S. cerevisiae deletion strains, locus YNL153C, strain GIM3, active compounds read low 0.988 | S. cerevisiae deletion strains, locus YNL183C, strain NPR1, active compounds read low 0.972 | S. cerevisiae deletion strains, locus YNL209W, strain ssb2, active compounds read low 0.986 | S. cerevisiae deletion strains, locus YNL233W, strain BNI4, active compounds read low 0.998 | S. cerevisiae deletion strains, locus YNL248C, strain rpa49, active compounds read low 0.996 | S. cerevisiae deletion strains, locus YNL250W, strain rad50, active compounds read low 0.946 | S. cerevisiae deletion strains, locus YNL271C, strain bni1, active compounds read low 0.969 | S. cerevisiae deletion strains, locus YNL298W, strain CLA4, active compounds read low 0.98 | S. cerevisiae deletion strains, locus YNL307C, strain MCK1, active compounds read low 0.98 | S. cerevisiae deletion strains, locus YNL322C, strain KRE1 (second series), active compounds read low 0.965 | S. cerevisiae deletion strains, locus YNL322C, strain KRE1, active compounds read low 1 | S. cerevisiae deletion strains, locus YNR049C, strain mso1, active compounds read low 0.983 | S. cerevisiae deletion strains, locus YNR052C, strain pop2, active compounds read low 0.966 | S. cerevisiae deletion strains, locus YOL012C, strain htz1 0.903 | S. cerevisiae deletion strains, locus YOL147C, strain pex11, active compounds read low 1.01 | S. cerevisiae deletion strains, locus YOR001W, strain rrp6, active compounds read low 1 | S. cerevisiae deletion strains, locus YOR061W, strain CKA2, active compounds read low 1.01 | S. cerevisiae deletion strains, locus YOR069W, strain VPS5, active compounds read low 0.99 | S. cerevisiae deletion strains, locus YOR070C, strain gyp1, active compounds read low 0.989 | S. cerevisiae deletion strains, locus YOR080W, strain dia2, active compounds read low 0.974 | S. cerevisiae deletion strains, locus YOR083W, strain WHI5, active compounds read low 1.03 | S. cerevisiae deletion strains, locus YOR106W, strain vam3, active compounds read low 0.972 | S. cerevisiae deletion strains, locus YOR136W, strain idh2, active compounds read low 0.986 | S. cerevisiae deletion strains, locus YOR144C, strain elg1, active compounds read low 0.986 | S. cerevisiae deletion strains, locus YOR184W, strain ser1, active compounds read low 1.05 | S. cerevisiae deletion strains, locus YOR231W, strain MKK1, active compounds read low 1.03 | S. cerevisiae deletion strains, locus YOR265W, strain rbl2, active compounds read low 1 | S. cerevisiae deletion strains, locus YOR270C, strain vph1, active compounds read low 0.802 | S. cerevisiae deletion strains, locus YOR290C, strain snf2, active compounds read low 0.956 | S. cerevisiae deletion strains, locus YOR316C, strain cot1, active compounds read low 0.977 | S. cerevisiae deletion strains, locus YPL051W, strain arl3, active compounds read low 1.02 | S. cerevisiae deletion strains, locus YPL055C, strain LGE1, active compounds read low 1.01 | S. cerevisiae deletion strains, locus YPL078C, strain atp4, active compounds read low 1 | S. cerevisiae deletion strains, locus YPL106C, strain sse1, active compounds read low 0.926 | S. cerevisiae deletion strains, locus YPL240C, strain hsp82, active compounds read low 1 | S. cerevisiae deletion strains, locus YPL256C, strain CLN2, active compounds read low 1.03 | S. cerevisiae deletion strains, locus YPR119W, strain clb2, active compounds read low 0.997 | S. cerevisiae deletion strains, locus YPR141C, strain kar3, active compounds read low 0.973 | S. cerevisiae deletion strains, locus YPR163C, strain tif3, active compounds read low 0.969 | S. cerevisiae deletion strains, locus YPR167C, strain met16, active compounds read low 0.972 | S. cerevisiae deletion strains, strain wtn01, active compounds read low 1.01 | S. cerevisiae strains, strain wild type, active compounds read low 1
